According to PubChem BioAssay (NCATS):
Inconclusive results are not listed. The source made the active and inactive calls. Unless noted, calls come from the whole dose curve; as a rule, active = well fitted curve in the direction sought with a large enough effect; inconclusive = small, poorly fitted or top-dose-only effect, or another doubt; inactive = no such curve, though single readings can be large; an effect the other way counts as inactive or inconclusive.

Legend:
[1] = target: Alpha-galactosidase (Coffea arabica) (UniProt Q42656); test: Counterscreen for Glucocerebrosidase Inhibitors: qHTS Assay for Coffee Bean alpha-Galactosidase at pH 4.5 (AID 957); note: series mostly up to about 77 µM
Alpha-galactosidase (Coffea arabica), sequence (Q42656 whole entry, looked up): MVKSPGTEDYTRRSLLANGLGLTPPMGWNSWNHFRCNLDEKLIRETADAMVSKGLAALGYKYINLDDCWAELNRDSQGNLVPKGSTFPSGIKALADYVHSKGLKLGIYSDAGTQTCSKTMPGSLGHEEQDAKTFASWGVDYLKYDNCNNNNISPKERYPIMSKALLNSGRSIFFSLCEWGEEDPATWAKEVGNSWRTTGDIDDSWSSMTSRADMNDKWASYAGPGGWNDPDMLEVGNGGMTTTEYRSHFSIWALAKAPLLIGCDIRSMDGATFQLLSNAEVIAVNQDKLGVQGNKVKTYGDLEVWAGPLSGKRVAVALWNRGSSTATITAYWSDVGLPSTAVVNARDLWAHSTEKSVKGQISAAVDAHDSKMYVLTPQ
In short: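 Enzyme is added first (2 nM final), then compounds titrated from 0.7 nM to 77 uM, then 80 uM 4-methylumbelliferyl alpha-D-galactopyranoside; after 20 min at room temperature a pH 10 NaOH/glycine stop precedes fluorescence reading at 365/440 nm.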

[2] = target: Alpha-galactosidase (Coffea arabica) (UniProt Q42656); test: Counterscreen for Glucocerebrosidase Inhibitors: qHTS Assay for Coffee Bean alpha-Galactosidase at pH 5.9 (AID 998)
In short: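 In 50 mM citric acid pH 5.9 with 0.005% Tween-20, coffee bean enzyme hydrolyses 80 uM 4-MU alpha-D-galactopyranoside over 20 min at RT. Activity is normalized to controls; AC50 comes from Hill-modelled concentration-response data.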

[3] = High Content Imaging Cell-Based qHTS for Inhibitors of the mTORC1 Signaling Pathway in MEF (Tsc2-/-, p53-/-) Cells (AID 2666);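 note: percent of cells scored positive for phospho-rpS6 Ser235/236 immunostaining by imaging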
In short: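 Inhibition of rpS6 phosphorylation is measured by immunofluorescence imaging in empty-vector Tsc2-/-, p53-/- mouse embryonic fibroblasts after 24 hrs compound exposure at 37 degree Celsius. Results are reported as % positive cells per well.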

[4] = Validation screen for inhibitors of Lassa infection (AID 463096; calls by dose curve)
[5] = target: M-phase phosphoprotein 8 (Homo sapiens) (UniProt Q99549); test: qHTS Validation Assay for Inhibitors for MPP8 Chromodomain Interactions with Methylated Histone Tails (AID 488949);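 note: AlphaScreen signal from MPP8 chromodomain bound to biotinylated H3K9me3 peptide; top concentration of the series differs between compounds; nearly all actives have a fitted effect of over 55% in size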
M-phase phosphoprotein 8 (Homo sapiens), sequence (Q99549 whole entry, looked up): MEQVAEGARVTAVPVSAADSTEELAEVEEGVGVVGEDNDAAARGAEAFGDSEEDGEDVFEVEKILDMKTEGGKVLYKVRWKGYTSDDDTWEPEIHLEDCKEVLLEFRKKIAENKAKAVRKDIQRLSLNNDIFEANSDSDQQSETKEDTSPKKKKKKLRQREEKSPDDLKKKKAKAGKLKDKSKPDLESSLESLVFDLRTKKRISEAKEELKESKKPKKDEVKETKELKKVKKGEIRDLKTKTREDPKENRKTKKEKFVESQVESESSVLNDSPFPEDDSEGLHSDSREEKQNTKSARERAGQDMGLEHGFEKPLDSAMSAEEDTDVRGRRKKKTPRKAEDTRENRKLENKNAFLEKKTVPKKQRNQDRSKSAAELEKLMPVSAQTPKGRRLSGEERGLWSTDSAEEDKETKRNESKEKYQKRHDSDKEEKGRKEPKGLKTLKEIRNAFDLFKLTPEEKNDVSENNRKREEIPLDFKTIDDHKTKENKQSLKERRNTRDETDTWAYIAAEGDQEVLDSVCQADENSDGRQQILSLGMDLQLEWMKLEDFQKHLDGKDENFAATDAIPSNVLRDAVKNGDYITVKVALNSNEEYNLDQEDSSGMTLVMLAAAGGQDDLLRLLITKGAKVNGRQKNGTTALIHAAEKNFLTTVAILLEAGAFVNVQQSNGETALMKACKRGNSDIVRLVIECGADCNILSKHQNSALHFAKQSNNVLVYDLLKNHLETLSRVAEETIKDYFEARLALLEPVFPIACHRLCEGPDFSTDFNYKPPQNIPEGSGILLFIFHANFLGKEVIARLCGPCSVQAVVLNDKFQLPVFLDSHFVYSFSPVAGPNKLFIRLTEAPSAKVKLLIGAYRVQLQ
In short: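 AlphaScreen proximity signal from streptavidin donor and Ni-chelate acceptor beads (10 ug/mL each) reported binding of MPP8 to trimethyl-K9 H3(1-18) peptide, both at 50 nM. The complex formed 30 min before a 30 min compound exposure at room temperature, in PBS pH 7.4.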

[6] = target: Ubiquitin carboxyl-terminal hydrolase 1 (Homo sapiens) (UniProt O94782); test: Inhibitors of USP1/UAF1: Pilot qHTS (AID 504865);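 note: rhodamine fluorescence freed from ubiquitin-rhodamine substrate followed over time; top concentration of the series differs between compounds; nearly all actives have a fitted effect of over 35% in size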
Ubiquitin carboxyl-terminal hydrolase 1 (Homo sapiens), sequence (O94782 whole entry, looked up): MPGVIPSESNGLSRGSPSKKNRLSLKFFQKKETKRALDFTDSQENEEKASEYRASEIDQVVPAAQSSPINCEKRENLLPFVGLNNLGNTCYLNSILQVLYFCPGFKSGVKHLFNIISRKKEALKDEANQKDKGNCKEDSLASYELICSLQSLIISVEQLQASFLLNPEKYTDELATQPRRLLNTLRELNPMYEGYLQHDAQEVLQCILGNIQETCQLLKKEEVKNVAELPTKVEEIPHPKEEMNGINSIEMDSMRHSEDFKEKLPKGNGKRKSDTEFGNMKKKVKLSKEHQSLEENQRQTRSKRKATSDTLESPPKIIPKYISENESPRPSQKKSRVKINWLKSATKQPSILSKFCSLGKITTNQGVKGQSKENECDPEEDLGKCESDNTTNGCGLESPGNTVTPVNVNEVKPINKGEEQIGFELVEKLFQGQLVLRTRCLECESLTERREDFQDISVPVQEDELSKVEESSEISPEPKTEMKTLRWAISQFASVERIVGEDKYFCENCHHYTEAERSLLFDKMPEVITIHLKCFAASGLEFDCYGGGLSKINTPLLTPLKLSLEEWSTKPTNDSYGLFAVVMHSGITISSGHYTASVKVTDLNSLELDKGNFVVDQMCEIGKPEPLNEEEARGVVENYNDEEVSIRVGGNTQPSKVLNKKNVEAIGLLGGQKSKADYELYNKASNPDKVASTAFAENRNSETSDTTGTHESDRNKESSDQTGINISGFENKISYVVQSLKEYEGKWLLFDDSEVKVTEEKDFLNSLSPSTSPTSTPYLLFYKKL
In short: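 Deubiquitinase activity followed as kinetic rhodamine fluorescence release from 150 nM Ub-Rho. 1 nM USP1/UAF1 with compound, after 15 min room-temperature preincubation, in HEPES pH 7.8 buffer containing TCEP, EDTA, BSA and Tween-20.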

[7] = HTS Assay for Allosteric Antagonists of the Human D2 Dopamine Receptor: Hit Validation in HTRF (AID 624455);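 note: stable D1 dopamine receptor cell line scored for blocking the D1 response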
In short: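 Inhibition of the D1-mediated response is measured by HTRF in cells that stably express the D1 dopamine receptor. Compounds reaching this step are hits from calcium-flux antagonism testing at EC80 dopamine in inducible Hek293 Trex D2 cells.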

[8] = target: Arylsulfatase A (Homo sapiens) (UniProt P15289); test: qHTS screen for enhancers of Arylsulfatase A (ASA1): LOPAC Validation Assay (AID 720538)
Arylsulfatase A (Homo sapiens), sequence (P15289 whole entry, looked up): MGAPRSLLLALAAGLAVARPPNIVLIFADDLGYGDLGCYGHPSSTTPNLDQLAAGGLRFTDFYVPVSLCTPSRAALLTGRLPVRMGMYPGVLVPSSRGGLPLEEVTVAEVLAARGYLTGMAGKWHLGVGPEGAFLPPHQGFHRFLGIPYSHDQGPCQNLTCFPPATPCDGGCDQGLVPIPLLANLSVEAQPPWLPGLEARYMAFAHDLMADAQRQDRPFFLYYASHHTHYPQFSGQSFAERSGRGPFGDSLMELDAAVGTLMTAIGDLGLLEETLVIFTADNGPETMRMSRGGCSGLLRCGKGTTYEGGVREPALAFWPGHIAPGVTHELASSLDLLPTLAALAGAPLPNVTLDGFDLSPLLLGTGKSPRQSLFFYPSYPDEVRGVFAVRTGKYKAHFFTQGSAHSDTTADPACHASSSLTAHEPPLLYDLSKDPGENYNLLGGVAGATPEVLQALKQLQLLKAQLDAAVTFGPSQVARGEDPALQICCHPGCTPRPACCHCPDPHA
In short: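 Enhancer assay in patient-derived MLD fibroblasts carrying ASA-I179S: 48 h compound exposure at 37 C, then 14 h room-temperature pNCS turnover (0.5 mM final) in lysis buffer. Read by fluorescence at 525/598 nm after NaOH stop.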

[9] = target: Parathyroid hormone/parathyroid hormone-related peptide receptor (Homo sapiens) (UniProt Q03431); test: qHTS for PTHR1 Agonists: Optimization Screen against the NCGC LOPAC library (AID 1347079);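 note: GloSensor cAMP luminescence in HEK-293 GP2 cells expressing human PTHR1 with IBMX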
Parathyroid hormone/parathyroid hormone-related peptide receptor (Homo sapiens), sequence (Q03431 whole entry, looked up): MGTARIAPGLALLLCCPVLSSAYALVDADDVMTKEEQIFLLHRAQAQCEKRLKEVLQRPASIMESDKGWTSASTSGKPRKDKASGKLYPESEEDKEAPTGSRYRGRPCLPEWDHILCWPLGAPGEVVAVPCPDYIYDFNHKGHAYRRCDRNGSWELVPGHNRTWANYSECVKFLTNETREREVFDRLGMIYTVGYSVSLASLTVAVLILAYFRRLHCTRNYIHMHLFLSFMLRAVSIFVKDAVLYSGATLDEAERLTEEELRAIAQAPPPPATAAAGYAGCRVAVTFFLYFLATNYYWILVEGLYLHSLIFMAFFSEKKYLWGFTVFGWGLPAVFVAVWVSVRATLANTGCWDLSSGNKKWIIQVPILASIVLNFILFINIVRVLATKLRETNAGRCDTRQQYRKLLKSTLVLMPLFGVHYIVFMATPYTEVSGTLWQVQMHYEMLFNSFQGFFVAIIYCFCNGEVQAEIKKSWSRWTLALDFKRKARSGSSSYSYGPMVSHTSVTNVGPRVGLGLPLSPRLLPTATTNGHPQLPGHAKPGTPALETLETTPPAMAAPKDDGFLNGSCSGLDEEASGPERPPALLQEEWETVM
In short: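 HEK-293 GP2 cells, PTHR1 + GloSensor cAMP; 3000 cells/well, o/n. Luciferin + IBMX 0.5mM each (stock), 1 hr 37C. Cpd titration, 1 hr 37C. Lum after 15 min RT. Ctrl M-PTH(1-15) top 10uM.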

[10] = qHTS for Inhibitors of the Functional Ribonucleoprotein Complex (vRNP) of Lassa (LASV) Arenavirus: LASV Primary Screen - GLuc reporter signal (AID 1347082; calls by dose curve; tested in HEK293 reporter line; note: series mostly up to about 57 µM; nearly all actives have a fitted effect of over 60% in size)
[11] = qHTS for Inhibitors of the Functional Ribonucleoprotein Complex (vRNP) of Lassa (LASV) Arenavirus: Viability assay - alamar blue signal for LASV Primary Screen (AID 1347083; calls by dose curve; tested in HEK293 reporter line; note: series mostly up to about 57 µM; nearly all actives have a fitted effect of over 80% in size)
[12] = qHTS for Inhibitors of the Functional Ribonucleoprotein Complex (vRNP) of Lymphocytic Choriomeningitis Arenaviruses (LCMV): Viability assay - alamar blue signal for LCMV Primary Screen (AID 1347085; calls by dose curve; tested in HEK293 reporter line; note: series mostly up to about 57 µM; nearly all actives have a fitted effect of over 80% in size)
[13] = target: Nucleoprotein (Lymphocytic choriomeningitis virus (strain Armstrong)) (UniProt P09992); test: qHTS for Inhibitors of the Functional Ribonucleoprotein Complex (vRNP) of Lymphocytic Choriomeningitis Arenaviruses (LCMV): LCMV Primary Screen - GLuc reporter signal (AID 1347086; calls by dose curve; note: series mostly up to about 57 µM; nearly all actives have a fitted effect of over 70% in size)
Nucleoprotein (Lymphocytic choriomeningitis virus (strain Armstrong)), sequence (P09992 whole entry, looked up): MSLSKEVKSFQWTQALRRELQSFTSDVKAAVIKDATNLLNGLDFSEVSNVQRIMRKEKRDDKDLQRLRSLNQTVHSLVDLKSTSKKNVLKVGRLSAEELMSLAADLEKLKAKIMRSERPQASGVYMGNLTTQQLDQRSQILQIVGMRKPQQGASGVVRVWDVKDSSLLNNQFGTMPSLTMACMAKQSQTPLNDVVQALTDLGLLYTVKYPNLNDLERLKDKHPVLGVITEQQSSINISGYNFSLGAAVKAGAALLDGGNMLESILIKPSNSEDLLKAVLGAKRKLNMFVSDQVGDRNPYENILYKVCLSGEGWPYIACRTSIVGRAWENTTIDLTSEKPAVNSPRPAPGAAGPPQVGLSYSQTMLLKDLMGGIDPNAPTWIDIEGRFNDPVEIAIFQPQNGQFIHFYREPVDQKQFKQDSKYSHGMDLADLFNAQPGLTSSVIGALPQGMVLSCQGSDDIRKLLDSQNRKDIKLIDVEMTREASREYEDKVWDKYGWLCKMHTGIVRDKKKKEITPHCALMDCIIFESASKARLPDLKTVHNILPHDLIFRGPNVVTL

Measured: Potency

C1CCc2nnnn2CC1
inactive: all assays above
